PubChem BioAssay
The source made the active and inactive calls.

What was measured:
[1] = tested on: PRMT1 (protein arginine N-methyltransferase 1); assay: small molecules binding arginine methyltransferase PRMT1 – biochemical, small-molecule microarray, 635 nm fluorescence, primary screen (AID 1088); details: higher = more signal;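 note: binding of Prmt1 protein to compounds spotted on small-molecule microarray slides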
[2] = growth effects on S. cerevisiae YJM789 – YJM789 clinical isolate, OD600, 24 h, basal, primary screen (AID 1089); details: higher = more signal, called active from +8 up or from −8 down;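 note: growth of clinical yeast isolate S. cerevisiae YJM 789 seeded 1000 cells per well; test concentration not given here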
[3] = S. pombe growth modifiers, basal conditions – strain 972, OD600, 24 h, no modulator, primary screen (AID 1090);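 note: basal condition with compound alone and no growth modifier present; test concentration not given here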; details: S. pombe 972 growth, higher = more signal, called active from +8 up or from −8 down
[4] = budding yeast growth modifiers under rapamycin – strain BY4716, OD600, 96 h, primary screen (AID 1091); note: test concentration not given here; details: S. cerevisiae BY4716 + rapamycin, higher = more signal, called active from +8 up or from −8 down
[5] = biological target: Torsin-1A-interacting protein 2 (Homo sapiens) (UniProt Q8NFQ8); assay: small molecules binding lysate-expressed LULL1 – cell lysate, human LULL1 lysate, 635/667 nm fluorescence, primary screen (AID 1092); details: small-molecule microarray, hLULL1 lysate binding, 635 nm fluorescence; higher = more signal;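 note: probe is lysate of COS7 cells overexpressing human LULL1; score merges per-feature 667 nm fluorescence with signal-to-noise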
[6] = optical density change of DRC41 E. coli – strain DRC41, OD650, 24 h, E. coli filamentation project, primary screen (AID 1093);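 note: MC1000 strain lacking acrAB efflux and sulA so SOS filamentation is blocked; test concentration not given here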; details: E. coli DRC41 growth, higher = more signal, called active from +8 up or from −8 down
[7] = probe aLefty2 binding to arrayed compounds – biochemical, biotinylated probe, 635/667 nm fluorescence, primary screen (AID 1094); details: small-molecule microarray, higher = more signal;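 note: score merges spot fluorescence near 667 nm with spot signal-to-noise ratio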
[8] = tested on: Noggin (protein binding on small-molecule microarray); assay: small molecules binding Noggin protein – biochemical, 635/667 nm fluorescence, primary screen (AID 1095); details: 635 nm fluorescence, higher = more signal;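 note: score merges 667 nm feature fluorescence with signal to noise over triplicate slides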
[9] = biological target: Neurogenic locus notch homolog protein 3 (Homo sapiens) (UniProt Q9UM47); assay: small molecules binding NOTCH3 protein – biochemical, 635/667 nm fluorescence, primary screen (AID 1096); details: small-molecule microarray, 635 nm fluorescence, higher = more signal
[10] = probe aEGFR binding to arrayed compounds – biochemical, biotinylated probe, 635/667 nm fluorescence, primary screen (AID 1097); details: small-molecule microarray, higher = more signal;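 note: probe is a biotinylated anti-EGFR antibody binding compounds printed on slides; score combines fluorescence near 667 nm and signal to noise of each spot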
[11] = tested on: Plasmodium falciparum Sir2 (PF13_0152, Sir2A); assay: Plasmodium falciparum Sir2A binding compounds – biochemical, small-molecule microarray, 635 nm fluorescence, primary screen (AID 1098); details: fluorescence 635 nm, higher = more signal;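 note: score merges spot fluorescence intensity with its signal-to-noise ratio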
[12] = probe aDKK1 binding to arrayed compounds – biochemical, biotinylated probe, 635/667 nm fluorescence, primary screen (AID 1099); details: small-molecule microarray, higher = more signal;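 note: score merges 667nm spot fluorescence with signal to noise across triplicate slides; reference of the scale not given here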
[13] = probe aCHRDL2 binding to arrayed compounds – biochemical, biotinylated probe, 635/667 nm fluorescence, primary screen (AID 1100); details: small-molecule microarray, higher = more signal
[14] = change in splice reporter luminescence, either direction, cell-based, HEK293, spliceosome inhibition project, primary screen (AID 1101); details: HEK293 splicing luciferase reporter, 24 h, higher = more signal, called active from +8 up or from −8 down;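 note: HEK293 cells carrying a splicing-competent luciferase reporter gene; test concentration not given here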
[15] = biological target: Fibroblast growth factor 10 (Homo sapiens) (UniProt O15520); assay: compounds binding fibroblast growth factor 10 – biochemical, small-molecule microarray, 635 nm fluorescence, primary screen (AID 1102); details: FGF10 binding, fluorescence 635 nm, higher = more signal
[16] = tested on: glycogen synthase kinase-3 (GSK3A per assay name; protocol says GSK3B); assay: compounds binding glycogen synthase kinase-3 – biochemical, small-molecule microarray, 635 nm fluorescence, GSK3A, primary screen (AID 1103); details: fluorescence 635 nm, higher = more signal; note: the record names both GSK3A and GSK3B
[17] = biological target: Epidermal growth factor receptor (Homo sapiens) (UniProt P00533); assay: compounds binding epidermal growth factor receptor – biochemical, small-molecule microarray, 635 nm fluorescence, primary screen (AID 1104); details: EGFR binding, higher = more signal;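 note: score merges 667 nm emission intensity with spot signal to noise over triplicate slides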
[18] = biological target: Follistatin-related protein 3 (Homo sapiens) (UniProt O95633); assay: compounds binding follistatin-related protein 3 – biochemical, small-molecule microarray, 635 nm fluorescence, primary screen (AID 1105); details: FSTL3 binding, higher = more signal;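 note: score merges emission near 667 nm and signal to noise per printed spot across three slides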
[19] = biological target: Dickkopf-related protein 1 (Homo sapiens) (UniProt O94907); assay: small molecules binding DKK1 protein – biochemical, small-molecule microarray, 635 nm fluorescence scan, primary screen (AID 1106); details: higher = more signal;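 note: score merges emission near 667 nm with signal to noise over three replicate slides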
[20] = tested on: Inhibin beta A chain (activin A); assay: small molecules binding activin A – biochemical, small-molecule microarray, 635 nm fluorescence scan, primary screen (AID 1107); details: INHBA, higher = more signal;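 note: mouse activin A protein probed at 4.33 µg/mL on printed slides; score merges bound-protein fluorescence near 667 nm with spot signal-to-noise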

Sequence of Follistatin-related protein 3 (Homo sapiens) (O95633 whole entry, looked up): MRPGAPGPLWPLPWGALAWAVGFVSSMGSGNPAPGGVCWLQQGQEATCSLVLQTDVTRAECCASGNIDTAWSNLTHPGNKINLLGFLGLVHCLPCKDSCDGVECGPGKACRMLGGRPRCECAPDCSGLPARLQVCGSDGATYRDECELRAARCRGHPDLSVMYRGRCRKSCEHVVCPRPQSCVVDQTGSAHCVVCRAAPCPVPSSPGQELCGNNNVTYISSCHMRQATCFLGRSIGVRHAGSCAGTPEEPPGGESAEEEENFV
Sequence of Torsin-1A-interacting protein 2 (Homo sapiens) (Q8NFQ8 whole entry, looked up): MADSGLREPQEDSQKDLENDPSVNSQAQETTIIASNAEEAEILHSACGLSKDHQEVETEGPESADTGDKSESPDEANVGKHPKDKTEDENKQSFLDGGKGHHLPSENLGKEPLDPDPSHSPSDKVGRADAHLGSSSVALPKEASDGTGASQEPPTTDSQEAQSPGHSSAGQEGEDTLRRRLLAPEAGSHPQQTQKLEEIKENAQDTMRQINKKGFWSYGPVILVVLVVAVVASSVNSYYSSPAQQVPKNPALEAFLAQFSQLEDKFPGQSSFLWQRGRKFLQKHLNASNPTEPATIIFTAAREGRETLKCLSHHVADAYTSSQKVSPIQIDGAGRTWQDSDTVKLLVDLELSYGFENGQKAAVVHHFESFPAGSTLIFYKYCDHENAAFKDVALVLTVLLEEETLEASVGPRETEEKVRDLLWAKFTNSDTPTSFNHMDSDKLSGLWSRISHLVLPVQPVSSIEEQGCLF
Sequence of Neurogenic locus notch homolog protein 3 (Homo sapiens) (Q9UM47 whole entry, looked up): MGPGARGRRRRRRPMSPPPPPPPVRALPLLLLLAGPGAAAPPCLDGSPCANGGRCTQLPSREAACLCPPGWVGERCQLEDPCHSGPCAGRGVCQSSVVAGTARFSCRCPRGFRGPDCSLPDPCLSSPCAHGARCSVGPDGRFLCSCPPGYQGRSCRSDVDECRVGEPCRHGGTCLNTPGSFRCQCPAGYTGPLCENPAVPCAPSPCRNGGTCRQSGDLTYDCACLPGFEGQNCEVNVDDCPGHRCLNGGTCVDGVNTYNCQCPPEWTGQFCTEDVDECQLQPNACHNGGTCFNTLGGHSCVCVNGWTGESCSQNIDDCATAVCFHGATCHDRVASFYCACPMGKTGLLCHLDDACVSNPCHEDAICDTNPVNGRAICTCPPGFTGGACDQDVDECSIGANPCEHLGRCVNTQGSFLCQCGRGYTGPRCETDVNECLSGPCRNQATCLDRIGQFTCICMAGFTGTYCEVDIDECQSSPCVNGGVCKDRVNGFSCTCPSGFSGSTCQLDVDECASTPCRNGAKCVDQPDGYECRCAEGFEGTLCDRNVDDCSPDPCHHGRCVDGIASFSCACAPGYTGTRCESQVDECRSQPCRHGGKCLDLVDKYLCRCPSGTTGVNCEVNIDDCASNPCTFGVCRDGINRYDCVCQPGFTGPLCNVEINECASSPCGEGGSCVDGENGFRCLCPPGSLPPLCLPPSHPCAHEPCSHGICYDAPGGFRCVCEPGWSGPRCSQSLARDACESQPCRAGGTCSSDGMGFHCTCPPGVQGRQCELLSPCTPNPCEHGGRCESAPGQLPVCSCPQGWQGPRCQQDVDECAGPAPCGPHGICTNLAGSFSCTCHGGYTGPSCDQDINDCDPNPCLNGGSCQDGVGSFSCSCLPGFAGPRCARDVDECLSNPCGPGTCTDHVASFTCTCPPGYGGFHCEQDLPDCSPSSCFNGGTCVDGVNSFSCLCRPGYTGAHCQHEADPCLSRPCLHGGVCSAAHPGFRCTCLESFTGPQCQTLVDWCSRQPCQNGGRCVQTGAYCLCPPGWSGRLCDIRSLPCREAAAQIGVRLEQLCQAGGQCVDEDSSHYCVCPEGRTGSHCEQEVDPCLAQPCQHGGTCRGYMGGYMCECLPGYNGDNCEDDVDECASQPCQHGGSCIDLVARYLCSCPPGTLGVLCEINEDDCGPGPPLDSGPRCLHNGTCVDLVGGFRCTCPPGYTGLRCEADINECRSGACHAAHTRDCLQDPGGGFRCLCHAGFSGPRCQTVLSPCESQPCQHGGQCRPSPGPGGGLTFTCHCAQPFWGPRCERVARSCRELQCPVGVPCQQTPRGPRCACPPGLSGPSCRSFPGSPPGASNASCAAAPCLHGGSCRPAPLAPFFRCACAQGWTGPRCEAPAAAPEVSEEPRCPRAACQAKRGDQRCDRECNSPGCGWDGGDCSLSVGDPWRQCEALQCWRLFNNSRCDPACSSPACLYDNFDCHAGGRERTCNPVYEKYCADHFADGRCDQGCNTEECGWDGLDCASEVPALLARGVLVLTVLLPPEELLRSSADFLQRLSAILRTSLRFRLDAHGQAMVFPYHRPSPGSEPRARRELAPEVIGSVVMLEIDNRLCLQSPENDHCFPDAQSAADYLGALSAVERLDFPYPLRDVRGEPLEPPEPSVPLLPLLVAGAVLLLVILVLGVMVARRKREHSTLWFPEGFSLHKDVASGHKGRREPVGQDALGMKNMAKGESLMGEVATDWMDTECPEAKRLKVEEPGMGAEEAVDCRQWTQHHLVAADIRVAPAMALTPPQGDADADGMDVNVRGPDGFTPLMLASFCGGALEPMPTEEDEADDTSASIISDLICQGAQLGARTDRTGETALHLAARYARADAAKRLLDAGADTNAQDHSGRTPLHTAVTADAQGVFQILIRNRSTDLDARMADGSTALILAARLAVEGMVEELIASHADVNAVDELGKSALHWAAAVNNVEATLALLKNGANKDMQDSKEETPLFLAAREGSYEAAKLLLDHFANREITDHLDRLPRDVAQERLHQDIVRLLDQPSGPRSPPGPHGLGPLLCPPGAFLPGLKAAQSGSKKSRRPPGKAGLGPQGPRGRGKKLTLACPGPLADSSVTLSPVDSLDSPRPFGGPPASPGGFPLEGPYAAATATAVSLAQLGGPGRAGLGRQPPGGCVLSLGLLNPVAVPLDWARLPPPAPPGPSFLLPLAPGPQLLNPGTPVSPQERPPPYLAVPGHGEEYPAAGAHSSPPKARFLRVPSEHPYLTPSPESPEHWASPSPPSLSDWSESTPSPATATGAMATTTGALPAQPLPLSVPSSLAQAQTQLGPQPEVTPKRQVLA
Sequence of Dickkopf-related protein 1 (Homo sapiens) (O94907 whole entry, looked up): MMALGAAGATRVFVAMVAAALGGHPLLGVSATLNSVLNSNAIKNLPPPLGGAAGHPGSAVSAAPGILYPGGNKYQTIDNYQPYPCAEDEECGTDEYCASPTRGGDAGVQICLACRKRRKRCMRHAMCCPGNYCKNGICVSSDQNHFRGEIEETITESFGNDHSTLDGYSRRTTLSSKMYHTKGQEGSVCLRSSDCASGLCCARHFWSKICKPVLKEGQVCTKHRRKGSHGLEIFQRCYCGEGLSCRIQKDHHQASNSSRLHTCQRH
Sequence of Epidermal growth factor receptor (Homo sapiens) (P00533 whole entry, looked up): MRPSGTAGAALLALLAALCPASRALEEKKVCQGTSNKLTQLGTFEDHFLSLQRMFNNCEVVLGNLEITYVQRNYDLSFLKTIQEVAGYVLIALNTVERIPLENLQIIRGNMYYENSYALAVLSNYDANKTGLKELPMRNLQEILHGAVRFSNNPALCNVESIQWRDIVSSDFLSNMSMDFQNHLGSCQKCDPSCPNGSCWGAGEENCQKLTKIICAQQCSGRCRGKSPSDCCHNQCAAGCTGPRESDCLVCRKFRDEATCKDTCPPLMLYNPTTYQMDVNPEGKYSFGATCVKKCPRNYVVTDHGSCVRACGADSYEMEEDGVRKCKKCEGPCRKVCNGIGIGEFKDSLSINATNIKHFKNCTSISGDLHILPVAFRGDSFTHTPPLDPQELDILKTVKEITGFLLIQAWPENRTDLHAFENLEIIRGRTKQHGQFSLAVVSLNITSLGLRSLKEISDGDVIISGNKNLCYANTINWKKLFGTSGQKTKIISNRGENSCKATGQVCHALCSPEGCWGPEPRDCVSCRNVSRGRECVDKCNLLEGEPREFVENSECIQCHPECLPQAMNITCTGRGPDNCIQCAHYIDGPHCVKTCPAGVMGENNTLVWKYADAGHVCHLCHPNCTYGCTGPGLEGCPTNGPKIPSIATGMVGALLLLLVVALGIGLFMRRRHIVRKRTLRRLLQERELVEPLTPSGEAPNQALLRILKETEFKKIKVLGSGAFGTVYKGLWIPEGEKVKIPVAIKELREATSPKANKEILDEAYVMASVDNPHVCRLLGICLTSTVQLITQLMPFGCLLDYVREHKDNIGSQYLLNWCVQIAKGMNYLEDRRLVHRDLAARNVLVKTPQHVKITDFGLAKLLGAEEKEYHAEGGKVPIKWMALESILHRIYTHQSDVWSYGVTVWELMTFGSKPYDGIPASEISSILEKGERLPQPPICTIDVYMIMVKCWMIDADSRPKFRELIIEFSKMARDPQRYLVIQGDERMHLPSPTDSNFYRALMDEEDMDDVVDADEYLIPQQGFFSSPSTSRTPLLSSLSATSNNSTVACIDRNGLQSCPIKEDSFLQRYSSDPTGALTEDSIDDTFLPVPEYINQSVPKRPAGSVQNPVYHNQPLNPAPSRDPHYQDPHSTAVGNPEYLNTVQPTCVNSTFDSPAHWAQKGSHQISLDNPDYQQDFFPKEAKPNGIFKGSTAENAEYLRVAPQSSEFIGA
Sequence of Fibroblast growth factor 10 (Homo sapiens) (O15520 whole entry, looked up): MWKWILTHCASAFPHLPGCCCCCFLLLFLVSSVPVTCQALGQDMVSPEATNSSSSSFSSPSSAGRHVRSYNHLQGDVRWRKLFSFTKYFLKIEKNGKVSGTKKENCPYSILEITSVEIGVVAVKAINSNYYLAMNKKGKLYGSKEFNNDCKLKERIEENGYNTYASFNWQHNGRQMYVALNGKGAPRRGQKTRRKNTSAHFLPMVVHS

SMILES	composite z-score [1]	z-score [2]	z-score [3]	z-score [4]	composite z-score [5]	z-score [6]	composite z-score [7]	composite z-score [8]	composite z-score [9]	composite z-score [10]	composite z-score [11]	composite z-score [12]	composite z-score [13]	z-score [14]	composite z-score [15]	composite z-score [16]	composite z-score [17]	composite z-score [18]	composite z-score [19]	composite z-score [20]
CC(CCN1CCc2nc(-c3ccccc3)c(-c3ccccc3)cc2C1)=NO[C@@H](C)c1cn([C@H](CO)Cc2ccccc2)nn1	0.747	-2.46 (inactive)	-2.24 (inactive)	-4.45 (inactive)	0.272	-0.966 (inactive)	-0.037	0.549	-0.474	-0.0172	0.0154	-0.336	0.119	-1.26 (inactive)	-0.105	-0.335	0.209	0.176	0.175	1.13
O[C@@H](Cc1ccccc1)[C@H]1C2C=CCCC(c3ccccc3)=C2CN1Cc1cccc(Cl)c1 (stereo not given in full)	1.44	-0.122 (inactive)	-3.65 (inactive)	-1.09 (inactive)	1.73	2.78 (inactive)	-0.106	0.96	1.12	-0.0549	0.0167	-0.0232	0.7	-0.205 (inactive)	0.653	0.913	0.21	0.847	0.473	0.264
O=C1[C@H]2[C@H]3[C@H](O)[C@H](O)CC(=NO[C@@H]4O[C@H](CO)[C@@H](O)[C@H](O)[C@H]4O)[C@H]3CC[C@H]2C(=O)N1Cc1ccc2c(c1)OCO2	0.661	0.827 (inactive)	0.918 (inactive)	-0.297 (inactive)	2.14	0.529 (inactive)	0.0835	-0.246	-0.133	-0.17	0.381	0.215	0.821	-0.0194 (inactive)	-0.0585	-0.417	-0.678	-0.387	-0.899	-0.401
COc1ccc([Si](C)(C)[C@@H]2[C@@H](CC(=O)N3CCC[C@H]3CO)O[C@]3(C(=O)N(Cc4cccc(N5CCC5=O)c4)c4ccccc43)[C@H]2C)cc1	1.54	-0.569 (inactive)	-0.184 (inactive)	0.284 (inactive)	2.64	0.37 (inactive)	-0.0204	1.5	1.15	-0.0953	1.71	-0.264	0.363	-0.399 (inactive)	0.118	0.773	0.144	0.7	0.726	0.245
COCCOC(=O)N1C(=O)[C@@]2(c3cc(C#CCNC(N)=O)ccc31)[C@H](c1ccc(O)cc1)N1[C@H](c3ccccc3)[C@H](c3ccccc3)OC(=O)[C@H]1[C@@H]2C(=O)N1CCCCCCC1	1.55	1.2 (inactive)	0.159 (inactive)	1.27 (inactive)	0.859	0.576 (inactive)	0.354	1.28	1.08	0.0396	1.08	0.614	0.356	-0.364 (inactive)	1.25	0.43	0.611	1.38	0.969	0.85
CC(C)[C@H](NC(=O)OC(C)(C)C)[C@@H](O)CC(=O)OC(C)(C)C	-1.84	-0.0351 (inactive)	-0.379 (inactive)	0.596 (inactive)	-1.63	-0.809 (inactive)	-0.22	-0.531	-0.904	-0.29	-1.02	-0.298	-0.215	-0.566 (inactive)	-0.658	-1.38	-0.664	-0.746	-0.327	0.0055
CCOC(=O)[C@H](CC(C)C)NC(=O)CCC1CC(OC(=O)NCc2cccc3ccccc23)CC2(CCCC(COC(=O)NCCN3CCOCC3)O2)O1 (stereo not given in full)	1.57	-1.26 (inactive)	0.557 (inactive)	-1.04 (inactive)	2.36	-0.737 (inactive)	-0.173	0.344	1.11	-0.0828	0.608	-0.265	-0.668	-0.746 (inactive)	0.763	1.28	0.416	0.707	0.652	0.209
CC(C)N1CC=CC23O[C@@H]4C=CCCOC(=O)C4[C@H]2C(=O)N(CCCCCCO)[C@@H]3C1=O (stereo not given in full)	0.613	0.653 (inactive)	0.159 (inactive)	0.121 (inactive)	1.94	-0.0822 (inactive)	-0.233	-0.984	-0.0917	-0.297	0.627	-0.201	0.587	1.59 (inactive)	-1.03	-1.13	-1.13	-1.22	-1.59	0.12
O=C1[C@H]2[C@H]3[C@H](O)[C@H](O)CC(=NOC[C@@H](O)COCc4ccco4)[C@H]3CC[C@H]2C(=O)N1C1CCCCC1	1.1	0.432 (inactive)	-0.299 (inactive)	0.356 (inactive)	-0.522	-0.263 (inactive)	-0.0841	1.19	0.214	-0.0141	0.508	-0.565	-1.6	-1.13 (inactive)	0.0351	1.16	0.623	0.499	0.942	1.31
CCN1C(=O)[C@H]2[C@H]3[C@H](O)[C@H](O)CC(=NO[C@@H]4O[C@H](CO)[C@@H](O)[C@H](O)[C@H]4O)[C@@H]3CC[C@H]2C1=O	-0.685	-0.58 (inactive)	-0.599 (inactive)	-0.849 (inactive)	-1.12	0.103 (inactive)	-0.132	-0.103	-0.389	-0.19	0.562	-0.291	-0.233	-0.448 (inactive)	-0.584	-1.42	-0.831	-0.534	-0.0655	0.613
